# From the supplement of paper PMC10338343
# ± gives the standard deviation.
# Columns and labels:
# [1] = system: MILI (PIWIL2) piRISC loaded with L1MC piRNA (26 nt); test: pre-steady-state target cleavage rate (min^-1); guide: L1MC piRNA 5'p-UAACUAAAUACUAUGCAAGCUGUAGG; higher = faster piRNA-guided slicing of the target;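 further: 1 nM active piRISC with 0.1 nM target library at 33 °C single turnover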
# In short: (§1)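 At 33 °C in HEPES–potassium acetate buffer, a transcribed, DNA-blocked target RNA library […] was exposed for 0–8 or 0–960 min to 1 nM active affinity-purified piRISC carrying a single synthetic guide, with or without 500 nM GTSF1 partner protein. Uncleaved targets were sequenced and normalised to depth and to weakly complementary targets. With three trials pooled and k3 capped at 0.0001 min^-1, a burst-and-steady-state fit produced the pre-steady-state cleavage rate.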
# [2] = system: EfPiwi piRISC loaded with L1MC piRNA (26 nt); test: pre-steady-state target cleavage rate (min^-1); auxiliary factor: 500 nM Ephydatia muelleri Gtsf1; guide: L1MC piRNA 5'p-UAACUAAAUACUAUGCAAGCUGUAGG; MIWI and MILI are mouse PIWI proteins and EfPiwi is from a freshwater sponge; tags in brackets are library labels; higher = faster piRNA-guided slicing of the target
# In short: as §1
# [3] = auxiliary factor: 500 nM mouse GTSF1
# [4] = auxiliary factor: none (no GTSF1)
Sequence,"pre-steady-state target cleavage rate [1, 3]","pre-steady-state target cleavage rate [1, 4]",pre-steady-state target cleavage rate [2]
UCCUGGAUGUGGUUGCAUAGUAUUUAGUAA,0.0925 ± 0.021,0.0105 ± 0.0041,0.11 ± 0.056
UCCUGGAUGUGCUUGCAUAGUAUUUAGUAA,0.246 ± 0.031,0.00665 ± 0.0025,0.00442 ± 0.002
UCCUGGUACAGCGUGCAUAGUAUUUAGUUA,0.225 ± 0.031,0.00988 ± 0.0044,0.0121 ± 0.004
UCCUCCUACAGCUUGCUUACUAUUUAGUUA,0.089 ± 0.011,0.00298 ± 0.0026,0.0407 ± 0.015
UCCUGGAUGUCCUUGCAUAGUAUUUAGUAUA,0.191 ± 0.03,0.00617 ± 0.0026,0.00442 ± 0.0031
UCCUCCUACAGCUUGCCUAGUAUUUAGUUA,0.253 ± 0.022,0.00736 ± 0.002,0.0514 ± 0.014
UCCUGCUACAGGCUUGCAUAGUAUUUAGUUA,0.241 ± 0.014,0.0112 ± 0.0031,0.00977 ± 0.0027
UCCUGGUACAGCUAGCAUAGUAUUUAGUAA,0.201 ± 0.022,0.00371 ± 0.0023,0.00365 ± 0.0021
UCCUGCUACAGCUAGCAUAGUAUAUAGUUA,0.27 ± 0.03,0.00448 ± 0.0023,0.00485 ± 0.0017
UCCUGGAACAGCUGGCAUAGUAUUUAGUUA,0.17 ± 0.012,0.00801 ± 0.003,0.00699 ± 0.0026
UCCUGGAUGUCCUCGCAUAGUAUUUAGUUA,0.0711 ± 0.01,0.00777 ± 0.0022,0.00388 ± 0.0033
UCCUGGAAGAGCUUGCAUAGUAUUUAGUAA,0.201 ± 0.014,0.00564 ± 0.0021,0.00426 ± 0.0021
UCCUGGAUCAGCUAGCAAAGUAUUUAGUUA,0.0976 ± 0.012,0.00566 ± 0.0019,0.00308 ± 0.0029
UCCUCCUACAGCUUGGAUAGUAUUAAGUUA,0.134 ± 0.017,0.00275 ± 0.0027,0.00905 ± 0.0043
UCCUGGUACAGCUAGCAAAGUAUUUAGUUA,0.102 ± 0.013,0.0127 ± 0.0033,0.00688 ± 0.0029
UCCUGCUAACAGCUUGCAUAGUAUUUAGUUA,0.307 ± 0.033,0.00599 ± 0.0032,0.0114 ± 0.0038
UCCUGGUACAGCUUGCAUAGUAUCUAGUUA,0.156 ± 0.029,0.00431 ± 0.0025,0.004 ± 0.0021
UCCUGGAACAGCUUGCCUAGUAUUUAGUUA,0.248 ± 0.015,0.00673 ± 0.0024,0.0399 ± 0.013
UCCUGGAACAGCUUGCUUACUAUUUAGUUA,0.0834 ± 0.011,0.0029 ± 0.0024,0.00758 ± 0.0029
UCCUCCUACAGCUUGGAAAGUAUUUAGUUA,0.141 ± 0.014,0.00715 ± 0.0023,0.0615 ± 0.013
UCCUGGAACAGCUAGCAUAGUAUUAAGUUA,0.192 ± 0.015,0.00356 ± 0.0025,0.0146 ± 0.0061
UCCUCCUACAGCUUACAUAGUAUUUAGUUA,0.276 ± 0.016,0.00586 ± 0.0026,0.106 ± 0.028
UCCUGCUACAGCUUGCAUAGUAUUUAGGUUA,0.265 ± 0.042,0.00346 ± 0.0028,0.00526 ± 0.0014
UCCUCGUACAGCUUGCAAAGUAUUUAGUUA,0.149 ± 0.01,0.00953 ± 0.0024,0.143 ± 0.032

Sequence,"pre-steady-state target cleavage rate [1, 3]","pre-steady-state target cleavage rate [1, 4]",pre-steady-state target cleavage rate [2]
UCCUGCUACUGCUUGCAAAGUAUUUAGUUA,0.0928 ± 0.013,0.00523 ± 0.0021,0.00588 ± 0.0023
UCCUCCUACAGCUUGCAUAGUAUAUUGUUA,0.128 ± 0.019,0.00269 ± 0.0025,0.00489 ± 0.003
UCCUGGAAGCAGCUUGCAUAGUAUUUAGUUA,0.259 ± 0.016,0.0136 ± 0.0032,0.0569 ± 0.013
UCCUGGAUCAGCUUCCAAAGUAUUUAGUUA,0.0704 ± 0.0082,0.00341 ± 0.0024,0.00404 ± 0.0027
UCCUGGAGCAGCUUGCAUAGUAUUUAGUUA,0.333 ± 0.021,0.0118 ± 0.0032,0.101 ± 0.024
UCCUGGAUCAGCAUUGCAUAGUAUUUAGUUA,0.278 ± 0.024,0.0103 ± 0.0029,0.0605 ± 0.015
UCCUGGAUGAUGCUUGCAUAGUAUUUAGUUA,0.228 ± 0.023,0.00923 ± 0.0034,0.0738 ± 0.022
UCCUGCUUCAGCUUGCAUAGUUUUUAGUUA,0.0646 ± 0.011,0.00355 ± 0.0025,0.00715 ± 0.0025
UCCUGGAACAGCUUGGAUAGUAUUUAGUAA,0.198 ± 0.023,0.00431 ± 0.0019,0.00371 ± 0.002
UCCUGGAACAGCUUGCAGAGUAUUUAGUUA,0.193 ± 0.019,0.00795 ± 0.0019,0.012 ± 0.003
UCCUGGAACAGCUUGCAUAGUAUUUAGUAUA,0.273 ± 0.027,0.00406 ± 0.0038,0.00935 ± 0.005
UCCUGGAUGAGCUUGCAUUGUAUUAAGUUA,0.0879 ± 0.017,0.00381 ± 0.0027,0.0041 ± 0.0035
UCCUGCUACAGCUAGCAUAGUUUUUAGUUA,0.0836 ± 0.014,0.00345 ± 0.0024,0.00472 ± 0.0016
UCCUCCAUCAGCUUGCAUAGUAUUUAGUUA,0.248 ± 0.018,0.00673 ± 0.002,0.0155 ± 0.005
UCCUGGUACAGCUUGCUUAGUAUAUAGUUA,0.197 ± 0.045,0.00855 ± 0.0026,0.0737 ± 0.025
UCCUGGUACAGCUUGCAUAGUAUUUGGUUA,0.205 ± 0.033,0.0142 ± 0.0043,0.00525 ± 0.002
UCCUGGAUCAGCAAGCAUAGUAUUUAGUUA,0.231 ± 0.021,0.00449 ± 0.0021,0.0107 ± 0.0038
UCCUGGAUCAGCUUGCAUAGUAUUUAGUA,0.263 ± 0.019,0.00426 ± 0.0027,0.00808 ± 0.0034
UCCUGCUACAGCCUGCAUAGUAUUUAGUUA,0.279 ± 0.025,0.00704 ± 0.0031,0.01 ± 0.0029
UCCUGGUACAGCUUGGCAUAGUAUUUAGUUA,0.4 ± 0.093,0.00473 ± 0.0036,0.05 ± 0.016
UCCUGCUACAACUUGCAUAGUAUUUAGUUA,0.247 ± 0.023,0.00739 ± 0.0024,0.00776 ± 0.0029
UCCUGCUACAGCUUGAUAGUAUUUAGUUA,0.133 ± 0.017,0.00396 ± 0.0021,0.00658 ± 0.0031
UCCUGGAACAGGUUGCAUAGUAUAUAGUUA,0.211 ± 0.023,0.00891 ± 0.0023,0.0101 ± 0.0045
